EBV LMP1 NFkB: Epstein-Barr LMP1 NF-kappaB reporter inhibition | actives 0.69% (n = 350,000) | LMP1-induced NF-kappaB luciferase reporter cells, luminescence | inhibition, % at 12.5 µM | AID 504558; in the data active = inhibition above about 41%; inconclusive = no clear call, values can overlap the other calls;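 also: 0% = neutral control wells and 100% = reference inhibitor control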
EWS-Fli block: inhibitors of EWS/Fli oncoprotein transcriptional activity; actives 0.67% (n = 350,000); inhibition, % at 12.6 µM; A673 NR0B1-luciferase reporter, viability-normalised; AID 651661;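 active = mean inhibition of at least 50% after viability correction, with every replicate also passing that limit; inconclusive = mean reaches 50% but only one of two replicates passes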;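 also: firefly luciferase signal divided by Alamar Blue viability fluorescence both relative to DMSO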
Shn3 inh set2: reduces Shn3 3'UTR luciferase signal in osteoblasts. Clone20 osteoblast Shn3 3'UTR firefly luciferase, 24 h. inhibition, % at 12.5 µM. actives 0.52% (n = 360,000). AID 588674;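 active = mean inhibition of at least 75% with every replicate also reaching 75%; inconclusive = mean inhibition at least 75% but some replicate below; inactive = mean inhibition below 75%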;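 also: 0% = median of neutral control wells and 100% = pilot-screen positive control compound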
MITF TRPM1 inh: MITF TRPM1 promoter inhibition in SK-MEL-5 cells; SK-MEL-5 TRPM1 promoter luciferase, 24 h; inhibition, % at 12.5 µM; actives 0.83% (n = 330,000); AID 488899;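 active = mean inhibition across replicates of 60% or more, whatever share of single replicates reaches that level; inconclusive = some that reach 60%, reason not given; inactive = mean inhibition across replicates below 60%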
PAX8 inh HTS: inhibitors of PAX8 transcriptional activity in RMG-I cells; actives 1.2% (n = 360,000); inhibition, % at 12.6 µM; RMG-I TPO-luciferase reporter, SteadyGlo, 24 h; AID 652154;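 active = mean replicate inhibition at least 60% with every replicate also reaching 60%; inconclusive = only one of the two criteria is met; inactive = mean below 60% and not all replicates reaching 60%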;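 also: luciferase light reporting Pax8 driven TPO promoter activity; plate controls were median of neutral control wells for no effect and mitoxantrone controls for full effect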
LGR2 inh: Drosophila LGR2 receptor signaling inhibition. actives 0.35% (n = 380,000). inhibition, % at 9.99 µM. HEK293 LGR2, CRE-luciferase, bursicon-stimulated, 4 h;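 active = drop in luminescence signal, shown as inhibition above about 50% in the replicate tests, limit read from the data, passing the limit was not always enough; inconclusive = probably only some replicates passing the limit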;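 also: agonist challenge used bursicon conditioned medium at about half maximal strength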
The depositor's hits bear a star; ? = inconclusive; . = no result given. Shown are actives, neighbours in structure and some others; about 2.2% of the full set was active somewhere.

SMILES	EBV LMP1 NFkB	EWS-Fli block	Shn3 inh set2	MITF TRPM1 inh	PAX8 inh HTS	LGR2 inh
COCCn1c(C)cc(C2=NNC(=Nc3ccccc3F)SC2)c1C	64*	.	67	67*	.	.
COc1cccc(N2CCN(C(=O)c3ccc(CS(=O)Cc4ccc(C)cc4)o3)CC2)c1 (stereo unspecified)	-1	-7	15	-5	29	4
CC(=O)N1[C@@H]2c3ccc(-c4ccc(F)cc4)c(=O)n3C[C@H]1[C@H](CO)[C@H]2C(=O)N(C)C	.	4	.	.	.	10
Cc1ccc(N(NC(=O)C(O)(c2ccccc2)c2ccccc2)C(=O)CCl)cc1	-4	.	3	29	107*	-13
C[C@@H]1CN([C@@H](C)CO)C(=O)Cc2cc(NC(=O)Nc3ccc(F)cc3)ccc2O[C@@H]1CN(C)Cc1ccc(Cl)c(Cl)c1	-16	15	27	20	81*	4
Cc1ccc(S(=O)(=O)N(C)C[C@H]2OCCCC[C@H](C)Oc3ccc(NS(=O)(=O)c4ccc(F)cc4)cc3C(=O)N([C@H](C)CO)C[C@@H]2C)cc1	.	17	.	.	80*	6
CCCC(=O)Nc1ccc2c(c1)OC[C@H](C)N(Cc1ccccc1)C[C@@H](C)[C@@H](OC)CN(C)C2=O	.	-9	.	.	-1	0
COc1ccccc1C=NNC(=O)NN=Cc1ccccc1OC	-4	-23	-18	-41	-19	-29
Cc1ccnc2ccc(SC(F)(F)F)cc12	1	8	5	-3	87*	-10
O=C(CSc1cccc[n+]1[O-])Nc1cc(S(=O)(=O)N2CCOCC2)ccc1Cl	-9	.	-7	3	.	-7
O=[N+]([O-])c1ccc(/C=N/n2cnc3ccccc32)s1	37	.	90*	86*	51	-5
C[C@H]1CN([C@@H](C)CO)C(=O)CCCn2cc(nn2)CO[C@H]1CN(C)S(=O)(=O)c1ccc(Oc2ccccc2)nc1	.	-5	.	.	-8	1
CCCCCC[N+](C)(C)CCSSCC[N+](C)(C)CCCCCC	-5	7	-6	-2	15	3
Cc1noc(C)c1NC(=O)Nc1ccc2c(c1)C(=O)N([C@@H](C)CO)C[C@H](C)[C@@H](CN(C)Cc1ccc(Oc3ccccc3)cc1)O2	.	4	.	.	.	14
COc1ccc([Si](C)(C)[C@H]2[C@H](CCO)O[C@@]3(C(=O)N(Cc4ccc(NC(C)=O)cc4)c4ccccc43)[C@@H]2C)cc1	.	-20	.	.	111*	.
Cc1c(NC(=O)c2ccc(-c3ccccc3)cc2)cccc1C(=O)O	8	31	26	15	-2	56*
CNC(=O)C[C@H]1CC[C@H]2[C@@H](COc3ccc(NC(=O)Nc4cccc(Cl)c4)cc3C(=O)N2C)O1	.	-1	.	.	6	6
CC(C)c1nnc(NC(=O)c2nc(S(=O)(=O)Cc3ccccc3F)ncc2Cl)s1	.	61*	.	.	0	-16
CCOc1ccc(N(CC(=O)Nc2ccccc2OCC)S(=O)(=O)c2c(C)noc2C)cc1	9	42	-9	65*	80*	-5
COc1ccc(C[C@@H]2CCc3cnnn3COC[C@H](C(C)C)NC2=O)cc1	.	-7	.	.	-4	0
N#C[C@@H]1[C@@H](c2ccc(C#CCC3CCCC3)cc2)[C@H](CO)N1C(=O)c1ccccn1	.	4	.	.	14	-24
COC(=O)C[C@H]1C[C@H]2c3cc(NC(=O)Nc4ccc(C(F)(F)F)cc4)ccc3O[C@H]2[C@H](CO)O1	.	-10	.	.	4	13
CCC(=O)N1[C@@H]2CN(S(=O)(=O)c3ccccc3C)c3ccccc3[C@@H]2[C@@H]1CO	.	-5	.	.	-11	-6
COc1ccccc1NC(=O)N1C[C@@H](C)[C@H](OC)CN(C)C(=O)c2ccc(NC(=O)c3cnccn3)cc2OC[C@H]1C	.	13	.	.	3	3
COc1cc(/C=N/NC(=O)c2ccc(-c3ccccc3)cc2)cc(OC)c1OC	-1	.	-16	-5	80*	-14
O=[N+]([O-])c1cccc(-c2nnc(-c3ccc4c(c3)OCO4)o2)c1	-31	-97	-60	-24	144*	-34
COc1ccc(C(=O)OCC(=O)c2c[nH]c3ccccc23)cc1OC	67*	-23	-37	-9	-27	-3
Cc1ccc(S(=O)(=O)N(C)C[C@@H]2Oc3ccc(NC(=O)Nc4ccc(C(F)(F)F)cc4)cc3CC(=O)N([C@@H](C)CO)C[C@H]2C)cc1	.	-1	.	.	49	24
C[C@@H]1CN([C@@H](C)CO)C(=O)Cc2cc(NC(=O)CCC(F)(F)F)ccc2O[C@H]1CN(C)Cc1ccc(Oc2ccccc2)cc1	.	13	.	.	90*	-10
